Assay results reported in PMC7819943, “Rice protein-binding microarrays: a tool to detect cis-acting elements near promoter regions in rice”.
In all, about 39,000 sequences were measured (“fluorescence intensity (a.u.)”: median about 4,300, highest 2% from about 39,000 on). The sample as a whole holds a higher share of the highest values than the screen did.

target: T1, OsSMF1 (Oryza sativa, UniProt Q6ZLB0 1-436); assay: protein-binding microarray (RPBM); PBS, 2% BSA, 51.3 ng/ul salmon testes DNA, 50 uM zinc acetate, 200 nM TF, 25 C, 1 h; high values mean tight binding; conditions: protein: recombinant; tags: N-terminal polyhistidine and DsRed monomer fusion (pET32a); chain copies: 2; label: CyDye5-dUTP incorporated in the synthesized complementary strand; 3' TTTTT single-stranded linker to array surface; dsDNA, one strand shown
T1 sequence: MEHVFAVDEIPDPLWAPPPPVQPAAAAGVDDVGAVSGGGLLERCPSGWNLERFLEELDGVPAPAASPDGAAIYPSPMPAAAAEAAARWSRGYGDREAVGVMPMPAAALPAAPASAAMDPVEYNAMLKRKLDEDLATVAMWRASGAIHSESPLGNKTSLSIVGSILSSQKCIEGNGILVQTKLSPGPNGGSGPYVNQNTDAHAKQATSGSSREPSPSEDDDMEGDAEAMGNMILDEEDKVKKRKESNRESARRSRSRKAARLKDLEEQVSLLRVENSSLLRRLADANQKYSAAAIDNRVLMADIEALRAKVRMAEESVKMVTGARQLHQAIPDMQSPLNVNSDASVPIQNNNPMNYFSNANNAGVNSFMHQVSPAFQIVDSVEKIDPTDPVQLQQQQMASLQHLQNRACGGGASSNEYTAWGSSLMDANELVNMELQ
Procedure, shortened: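 The binding signal is fluorescence intensity per feature, in arbitrary units, read on an Axon 4000B scanner. Polyhistidine- and DsRed-tagged transcription factors (N-terminal fusions) from E. coli BL21-CodonPlus were purified on Ni–NTA and applied at 200 nM for 1 h at 25 °C to a double-stranded, BSA-blocked custom Agilent array in buffer with 50 µM zinc acetate.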

Sequence | binding signal
CGGTTTTAGCTGACGTGGCGCCTACGTGGCAAAGTTGACCCGGAGTCACCTAGTGCAG | 44700 fluorescence intensity (a.u.)
AAATCCTTGTCTTCCCACGCTGACGCTGCTGTGTCCAGGTCGGAGTCACCTAGTGCAG | 4530 fluorescence intensity (a.u.)
GGGGTGCTTCACAAATCCCCTTGCGTACATGAGGTGTTTTCGGAGTCACCTAGTGCAG | 3320 fluorescence intensity (a.u.)
CTCCTCACACATTCCCACGCACACATTTCCCCATGCACATCGGAGTCACCTAGTGCAG | 3180 fluorescence intensity (a.u.)
CGTACAACGGGTGTGTGTTTGGAGCCTGTAGCATGTGGTGCGGAGTCACCTAGTGCAG | 4250 fluorescence intensity (a.u.)
TCCTCCATCGCCGCCTTCACCGAGTCACCGCCCGTCATCCCGGAGTCACCTAGTGCAG | 3380 fluorescence intensity (a.u.)
GGGTTGTGGTTGTTGTACGTTGTTGTTGACGGCGATGGTTCGGAGTCACCTAGTGCAG | 3460 fluorescence intensity (a.u.)
AGATTTGTGCTCTGACCCACTTCACTCACTTAGTCTCTAGCGGAGTCACCTAGTGCAG | 3630 fluorescence intensity (a.u.)
ATGTCAGGATGCCACGTCACACCCTTTCTTTCCCCTCCTCCGGAGTCACCTAGTGCAG | 45200 fluorescence intensity (a.u.)
TTATCTCCTCATCCATTTTCATCCTCGTCTACATTCACTGCGGAGTCACCTAGTGCAG | 24600 fluorescence intensity (a.u.)
ATCATGTACATCTCATAGTCAACAATATTCATCACAATCTCGGAGTCACCTAGTGCAG | 3640 fluorescence intensity (a.u.)
CCAGTAATCCTCCTCCTGCTGCCTCAGCTCCTCTTCTGTACGGAGTCACCTAGTGCAG | 50800 fluorescence intensity (a.u.)
TAAACATATATGCATGGATGATGTCATGGAAACATGGATTCGGAGTCACCTAGTGCAG | 4690 fluorescence intensity (a.u.)
ATTTAATAAAACTTATTTGGTGTTGTAAATGTTGCTAAATCGGAGTCACCTAGTGCAG | 26700 fluorescence intensity (a.u.)
CCACAAACCAAACCAACCCAAGATATCCTGATGAACCAAACGGAGTCACCTAGTGCAG | 35300 fluorescence intensity (a.u.)
AACCTGCTGTCCACTACAACGTCACATTTCAACAAATCCACGGAGTCACCTAGTGCAG | 34200 fluorescence intensity (a.u.)
TTAAATTTGAAACAGTTTGACTTTGACCAGTCAAAGTCTTCGGAGTCACCTAGTGCAG | 8060 fluorescence intensity (a.u.)
AGTGCATGCGTGTGCGCCTGCCTGCTTACTTCCATCTCGACGGAGTCACCTAGTGCAG | 7880 fluorescence intensity (a.u.)
TGGGAGTGCGTGGTGTGCGTGGCGTCGGTTCTTGCGGAGGCGGAGTCACCTAGTGCAG | 5410 fluorescence intensity (a.u.)
TAAGGCAAAAGCCAAAATTCAAATATAGTTAAAATTAAAGCGGAGTCACCTAGTGCAG | 7150 fluorescence intensity (a.u.)
GACCTCGCGAACAGCCCACACGTACGTTACTGACGCCATACGGAGTCACCTAGTGCAG | 4360 fluorescence intensity (a.u.)
AACGTCAAGTACTCACGTGGTCCACGAATATTTAAGCCTACGGAGTCACCTAGTGCAG | 4480 fluorescence intensity (a.u.)

Sequence | binding signal
CGCTGCTGCCGTCACAGAAGGTGCTGACATGGCCTGGGGTCGGAGTCACCTAGTGCAG | 7520 fluorescence intensity (a.u.)
TCTCGCCTACCACCAAGCTCATCTCGTTTCGTTAGCTACCCGGAGTCACCTAGTGCAG | 41600 fluorescence intensity (a.u.)
CGTCGTGCCTACGGGCCGTTCGCGTGTCGTGTCGGCCCAACGGAGTCACCTAGTGCAG | 3850 fluorescence intensity (a.u.)
CAGGCCGGAAACCGGCCGAGCCCACCCATTAGAAAGGACGCGGAGTCACCTAGTGCAG | 22900 fluorescence intensity (a.u.)
AACTCTCCAGTCTCCACCCACCTCACTCCACAGTCCACACCGGAGTCACCTAGTGCAG | 3150 fluorescence intensity (a.u.)
AGAGGCGAAATCGCGGCTACGGAGGCGGCGGCGGTGGCGGCGGAGTCACCTAGTGCAG | 3390 fluorescence intensity (a.u.)
TATAAATTAATATGTAGTATATCACTTCATAAGTTTAAATCGGAGTCACCTAGTGCAG | 39300 fluorescence intensity (a.u.)
TTTTAGCCTCCTTTTGGTTAATCTTTGTTTGATCCAAGAACGGAGTCACCTAGTGCAG | 10200 fluorescence intensity (a.u.)
AAAATTTATTCATCCATCGTCATAATTTTAATTATATGCACGGAGTCACCTAGTGCAG | 4150 fluorescence intensity (a.u.)
AGTTTCCGAGAGCGAGCGAGAGAGAGAGAGAGAGAGAGAGCGGAGTCACCTAGTGCAG | 3220 fluorescence intensity (a.u.)
TGTAACTATTCTCGCGACACGTACACACCAACACATAAACCGGAGTCACCTAGTGCAG | 4520 fluorescence intensity (a.u.)
TGTTGTGCTGGTTGGTTCCAGATCTAACAGTGACAGTGCGCGGAGTCACCTAGTGCAG | 4380 fluorescence intensity (a.u.)
GGAGGCGGCGGCGACGAGGAGGGGCGTGGGCGGCGGCGGCCGGAGTCACCTAGTGCAG | 3660 fluorescence intensity (a.u.)
AGTAAAAGGAGCCACGTAGGCGCCACGTCATCCAAAACCACGGAGTCACCTAGTGCAG | 47600 fluorescence intensity (a.u.)
GGCGGCGCCGACGACTCCGCGCCGCTCGGCCTCATCGTCGCGGAGTCACCTAGTGCAG | 3190 fluorescence intensity (a.u.)
TTACCCTTAGTCATTTGACCCTATTACATGTGGGACCCACCGGAGTCACCTAGTGCAG | 3900 fluorescence intensity (a.u.)
TACGGAACCTGTAATTTGTTTTGTTATTAGTCTACATTTACGGAGTCACCTAGTGCAG | 45800 fluorescence intensity (a.u.)
TTGTTCCTTGCTAATATATTGACGTGTAATTCTTTTATGCCGGAGTCACCTAGTGCAG | 9690 fluorescence intensity (a.u.)
GCCTCGTTTGATTGGTCACATGCATGGAAAGAGACTCACACGGAGTCACCTAGTGCAG | 16700 fluorescence intensity (a.u.)
GCCTTCCCTTCCTTCCTCTGCCAATGGCCGCGCGTCAGCCCGGAGTCACCTAGTGCAG | 3390 fluorescence intensity (a.u.)
TCGATTTACTGACAAAATTGTATCCCAAAACAATGGCTTACGGAGTCACCTAGTGCAG | 33700 fluorescence intensity (a.u.)
